The text below walks through data of PubChem BioAssay AID1259415 (National Center for Advancing Translational Sciences (NCATS), 2018).

Values joined by “and” are separate entries in the source; they are usually repeats but may differ in a detail not shown here. Identical values can stand only once. The campaign covered roughly 410,000 compounds. About 18,000 (4.4%) were called active. Inconclusive results (about 7%) are left out. Rule as the data show it: active = activity change below about -60%; inconclusive = no clear call, values can overlap the other calls; inactive = above about -39%. What follows is part of a selection rich in actives, with near analogues and random picks from the rest. Some structures have more than one record in an assay (separate samples or runs), and their calls can disagree.
% is scaled to controls: 0 for no effect and ±100 for the full control effect.

The test in a line: qHTS Assay for inhibitors of the human cytomegalovirus (HCMV). To be noted: HFF cells, HCMV-luciferase reporter, 72 h; at 57.5 µM; stronger effect = lower value. The method, boiled down:
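Two compound doses tested in HFFs infected with HCMV-luciferase, MOI 1 PFU/cell, 72 h at 37C. Lysate luminescence read with OneGlo; data normalized against buffer-only and 10uM Salinomycin inhibitor controls.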
On the technique in general: qHTS replaces the single test concentration by a dilution series.
Consider `CN(CC(=O)NCc1cccnc1)S(=O)(=O)c1cc(Cl)ccc1Cl`, for which the activity change, negative = inhibition is -21.9% (inactive).
In the case of `COc1ccc(C2C(=O)N(C3CCCCC3)CC(=O)N2Cc2ccccc2Cl)cc1OC` (stereo unspecified), the activity change, negative = inhibition was -0.212% (inactive).
The figure for `O=C(NN1C(=O)C2C3C=CC(C4CC34)C2C1=O)c1ccc(Cl)cc1` (stereo unspecified) is 11.6% (inactive); for `O=C(/C=C/c1ccc(OCc2c(F)cccc2Cl)cc1)N1CCOCC1` it is -85.8% (active).
The value for `C=Cc1ccc(Cn2c(C(=O)OC)cc3sc(C)cc32)cc1` was -33.1% (inactive); that for `CN(C)CCNC(=O)Cc1ccc([N+](=O)[O-])cc1` was -3.93% (inactive).
As for `CCCNC(=O)c1ccc2c(c1)ncn2-c1ccc(C)cc1C`, the activity change, negative = inhibition is -6.25% (inactive).
The figure for `Cc1ccc(C)c(-n2c(SCC(=O)O)nc3sc4c(c3c2=O)CCCC4)c1` is -26% (inactive); for `CCOc1ccc(C(=O)/C=C/c2cn(CC(O)CN3CCCCCC3)c3ccccc23)cc1` (stereo unspecified) it is -29% (inactive).
The figure for `c1ccc(C(=NNc2nc3ccccc3s2)c2ccccn2)cc1` is -99.2% (active); for `O=C(Nc1ccccc1Cl)N1CCC(CN2CCCCC2)CC1` it is -10.2% (inactive).
The figure for `CCc1nn(CC(=O)NCC(C)c2ccccc2)c(=O)c2cc3occc3n12` (stereo unspecified) is -13.6% (inactive); for `COc1ccc(CCNC(=O)CCc2c(C)nc3c(c(C)nn3-c3ccc(C)c(C)c3)c2C)c(OC)c1OC` it is 22.2% (inactive).
For `CCOC(=O)c1cc2c(=O)n3ccccc3nc2n(CC(C)C)c1=NC(=O)c1c(-c2c(F)cccc2Cl)noc1C`, the activity change, negative = inhibition was -12.3% (inactive) and -65.2% (active).
The figure for `Cn1c(=O)sc2cc(NS(=O)(=O)c3ccc(C(C)(C)C)cc3)ccc21` is -1.79% (inactive).
The value for `CC1CCCCN1CCCNC(=O)Cn1ncc2c([nH]c3ccccc32)c1=O` (stereo unspecified) was 25.9% (inactive) and 24.1% (inactive).
As for `CCN(c1ncnc2c1cnn2-c1ccc(C)cc1)C1CCCCC1`, the activity change, negative = inhibition was -79.6% (active).
The value for `O=C(O)c1cc2c(cc1NC(=O)c1c(F)cccc1Cl)OCCCO2` was -29.4% (inactive); that for `COc1cccc(-n2c(=O)c3c(C)c(C(=O)N(C)C)sc3n(Cc3cccc(C)c3)c2=O)c1` was -2.38% (inactive); that for `O=S(=O)(c1ccc2nc(NCc3ccccc3Cl)ccc2c1)N1CCCCC1` was -22.2% (inactive).
On to `CC[C@]12c3[nH]c4ccc(OC)cc4c3CCN1C(=O)C(CC(=O)NCCN1CCOCC1)C[C@@H]2C(=O)N1CCN(C(=O)C2CC2)CC1` (stereo partly specified), for which the activity change, negative = inhibition is 3.72% (inactive).
In the case of `Cc1ccc(CCNC(=O)c2ccc3c(c2)nc2n3CCC(C)C2)cc1` (stereo unspecified), the activity change, negative = inhibition is 14.9% (inactive).
The figure for `COc1cc(-c2noc(-c3ccc(N4CCCC4)c([N+](=O)[O-])c3)n2)cc(OC)c1OC` is -6.79% (inactive); for `Cc1cccc(NC(=O)Cn2c(C(F)(F)F)nc3ccccc32)c1C` it is -9.72% (inactive).
In the case of `CCCCN(CC)C(=O)c1c[nH]c2ccc(S(=O)(=O)Nc3cccc(OC)c3)cc2c1=O`, the activity change, negative = inhibition was 7.97% (inactive).
In the case of `Cc1c(C(=O)NCc2ccccc2Br)oc2ccc3c(c12)C(=O)CC(C)(C)O3`, the activity change, negative = inhibition was -2.86% (inactive).
The figure for `Cc1ccc2cccc(NC(=O)c3ccc(OC(C)C)cc3)c2n1` is 9.69% (inactive); for `COc1ccc(CNc2nc(-c3ccccc3)nn2C(=O)c2ccccc2OC)cc1` it is -16.2% (inactive).
The figure for `Cc1ccc(-c2noc(CCC(=O)Nc3ccccc3N3CCN(C)CC3)n2)cc1` is -68.8% (active); for `COc1ccc(N(Cc2ccc(N(C)C)cc2)C(=O)c2ccc(S(C)(=O)=O)cc2)cc1` it is 6.32% (inactive); for `CN(Cc1ccccc1)C(=O)CCS(=O)(=O)c1cc(Br)cc2c1N(C(=O)C1CC1)CC2` it is -14.4% (inactive).
The figure for `C=CCNC(=O)c1cc2nc(C3CC3)cc(C(F)F)n2n1` is 37.6% (inactive); for `CC(C)=CCc1ccc(O)c(=O)cc1C(C)C` it is -101% (active); for `CC(=O)c1cccc(NC(=O)CSc2nc3c(c(=O)[nH]2)CCC3)c1` it is -2.89% (inactive).
For the molecule `COc1ccc(NC(=O)c2sc3nc[nH]c(=O)c3c2C)cc1`, the activity change, negative = inhibition was 52.3% (inactive).
With `Cc1oc2c(F)c(F)c(F)c(F)c2c1S(=O)(=O)Nc1cccc(C(F)(F)F)c1`, the activity change, negative = inhibition is -97.8% (active).
The figure for `O=c1[nH]c(=O)n(CCc2ccc(F)cc2)c(O)c1/C=N/N1CCCCC1` is -4.21% (inactive).
The figure for `O=S(=O)(c1ccc(Br)cc1)c1nnn2c1nc(NC1CCCCCC1)c1sccc12` is -2.26% (inactive); for `Cc1ccc2[nH]c(=O)c(CN3CCCCC3)c(-c3ccccc3)c2c1` it is 11.7% (inactive).
The figure for `Cc1ccc(CNC(=O)CSc2c3c(nc4cc(Cl)ccc24)CCCC3)cc1` is -19.8% (inactive); for `COC(=O)C1=CN(c2c(C)cc(C)cc2C)C(N)=C(C#N)C1c1cccc(F)c1` (stereo unspecified) it is -18.9% (inactive).
Regarding `CCOC(=O)c1c(C)oc2ccc(N(C(=O)c3ccncc3)S(=O)(=O)c3ccc(CC)cc3)cc12`, the activity change, negative = inhibition is -6.14% (inactive).
The value for `COc1ccc(-c2noc(CCC(=O)N3CCN(c4cccc(C)c4)CC3)n2)cc1` was 1.95% (inactive).
The figure for `COCCCNC(=S)NNC(=O)C(O)(c1ccccc1)c1ccccc1` is -17.8% (inactive).
Consider `Cn1nnc2c(N3CCN(c4ccccc4)CC3)ncnc21`, for which the activity change, negative = inhibition is -1.12% (inactive).
As for `Cc1ccc(S(=O)(=O)N(C)C)cc1NC(=O)COC(=O)/C=C/c1cccs1`, the activity change, negative = inhibition was -32.1% (inactive).
